Experimental data: PubChem BioAssay (NCI)
Where “and” joins values, the source holds several entries; their conditions need not be identical. Equal entries are not always repeated. This is part of a sample that, as a whole, favours compounds with a hit. Of some 83,000 tested, about 20% had one in any assay.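 Testing used 96-well plates and a 48-hour single-concentration exposure. Example: -40 means 40% of the starting cells died.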 Calls of active or inactive are those of the source. The calls were made as follows: active = growth percent below 10; inactive = the rest.

Columns and labels:
Experiment in all cases: NCI-60 one-dose screen, 48 h (100 = growth as untreated, 0 = no growth, -100 = all killed)
[1] = test system: T-47D breast
[2] = test system: BT-549 breast
[3] = test system: MDA-MB-435 melanoma
[4] = test system: SW-620 colon
[5] = test system: MCF7 breast
[6] = test system: HCT-116 colon
[7] = test system: HCC-2998 colon
[8] = test system: KM12 colon

Measured: growth

CCCCCCCCCCSC(=N)N
active: [1]; 10 µM -5.33% | [4]; 10 µM -5.44% | [5]; 10 µM 8.06% | [7]; 10 µM -27.2%
inactive: [2]; 10 µM 85.9% | [3]; 10 µM 30% | [6]; 10 µM 23.4% | [8]; 10 µM 23.2%

O=[N+]([O-])C1=C(c2ccccc2)SC=C(c2ccccc2)S1
inactive: [1]; 10 µM 51.9% | [2]; 10 µM 55.3% | [3]; 10 µM 75.3% | [4]; 10 µM 62.5% | [5]; 10 µM 51.6% | [6]; 10 µM 67% | [7]; 10 µM 108% | [8]; 10 µM 81.3%

COc1cccc2c1C(=O)c1c(O)c3c(c(O)c1C2=O)C[C@@](O)(C(=O)CO)C[C@@H]3OC1CC(N)C(O)C(C)O1 (some centres not stated)
active: [1]; 10 µM -11.3% | [2]; 1 µM 5.17% | [2]; 10 µM -59.2% | [3]; 10 µM -83.9% | [4]; 1 µM -1.05% | [4]; 10 µM 1.93% | [5]; 2.5 µM 7.74% | [5]; 10 µM 3.37% | [6]; 1 µM 8.95% | [6]; 10 µM 2.8% | [7]; 2.5 µM -13.3% | [7]; 10 µM -54.4% | [8]; 10 µM 4.23%
inactive: [1]; 0.0025 µM 90.7% | [1]; 1 µM 13.2% | [1]; 2.5 µM 39.5% | [2]; 0.0025 µM 81.9% | [2]; 2.5 µM 65.6% | [3]; 0.0025 µM 99% | [3]; 1 µM 50.1% | [3]; 2.5 µM 72.5% | [4]; 0.0025 µM 91.7% | [5]; 0.0025 µM 71.4% | [5]; 1 µM 18.7% | [6]; 0.0025 µM 76.1% | [6]; 2.5 µM 28.1% | [7]; 0.0025 µM 84.7% | [7]; 1 µM 59.8% | [8]; 0.0025 µM 93.1% | [8]; 1 µM 32.1%

Nc1ccc2cc3ccc(N)cc3nc2c1
102% (inactive) and 2.81% (active): [1]; 10 µM
109% (inactive) and 3.02% (active): [6]; 10 µM
111% (inactive) and -21.7% (active): [5]; 10 µM
121% (inactive) and 9.1% (active): [8]; 10 µM
inactive: [2]; 10 µM 95.9% and 69.1% | [3]; 10 µM 103% and 23.4% | [4]; 10 µM 103% and 10.5% | [7]; 10 µM 110% and 16.7%

N=S(c1ccccc1[N+](=O)[O-])c1ccccc1[N+](=O)[O-]
active: [1]; 10 µM -2.34% | [5]; 10 µM -53.7% | [6]; 10 µM 5.85%
inactive: [2]; 10 µM 84.7% | [3]; 10 µM 62.1% | [4]; 10 µM 17.9% | [7]; 10 µM 90.4% | [8]; 10 µM 88.8%

OCC(O)C(O)C(O)C(/C=N/Nc1ccccc1)=N/Nc1ccccc1 (configuration not stated)
inactive: [1]; 10 µM 57.9% | [2]; 10 µM 88.9% | [3]; 10 µM 78% | [4]; 10 µM 88.3% | [5]; 10 µM 88.3% | [6]; 10 µM 84.4% | [7]; 10 µM 84.2% | [8]; 10 µM 75.1%

NNc1c2ccccc2nc2ccccc12
inactive: [1]; 10 µM 74.6% | [2]; 10 µM 43.8% | [3]; 10 µM 49.4% | [4]; 10 µM 43.9% | [6]; 10 µM 40.1% | [7]; 10 µM 57.1% | [8]; 10 µM 36.7%

C[n+]1c2cc(N)ccc2cc2ccc(N)cc21
2.1% (active) [middle of 4 runs]: [4]; 10 µM
active: [1]; 10 µM -14.1% and -9.22% and -15% | [5]; 10 µM -3.9% [middle of 4 runs]

CN(C)C(=S)SC(=S)N(C)C
inactive: [1]; 10 µM 67% and 96.3% | [2]; 10 µM 109% and 115% | [3]; 10 µM 94.6% and 93% | [4]; 10 µM 102% and 96% | [5]; 10 µM 35.3% and 71.2% | [6]; 10 µM 87% and 67.7% | [7]; 10 µM 96.7% and 107% | [8]; 10 µM 110% and 97.3%

OC(CN1CCCC2CCCCC21)c1cc2ccccc2c2ccccc12 (configuration not stated)
active: [5]; 10 µM 7.24% | [6]; 10 µM 1.99%
inactive: [1]; 10 µM 14.9% | [2]; 10 µM 46% | [3]; 10 µM 32% | [4]; 10 µM 27.1% | [7]; 10 µM 13.5% | [8]; 10 µM 15.9%

Cc1cc(NS(=O)(=O)c2ccc(N=Nc3cc(N=Nc4ccc(S(=O)(=O)Nc5cc(C)nc(C)n5)cc4)c4c(NC(=O)C(Cl)Cl)cccc4c3OC(=O)C(Cl)Cl)cc2)nc(C)n1 (tested in a mixture with another compound)
inactive: [1]; 10 µM 101% and 87.1% | [2]; 10 µM 111% and 99.7% | [3]; 10 µM 101% and 111% | [4]; 10 µM 122% and 104% | [5]; 10 µM 94.4% and 78% | [6]; 10 µM 105% and 95.2% | [7]; 10 µM 107% and 111% | [8]; 10 µM 107% and 106%

CCO/C=C1\SC(=S)N(c2cccc(O)c2)C1=O
inactive: [1]; 10 µM 87.4% | [2]; 10 µM 93.8% | [3]; 10 µM 102% | [4]; 10 µM 112% | [5]; 10 µM 84.1% | [6]; 10 µM 96.9% | [7]; 10 µM 111% | [8]; 10 µM 97.2%
